The text below walks through data of PubChem BioAssay AID1259339 (Broad Institute, 2017).

Molecules are shown by their SMILES. The source made the active and inactive calls.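 The calls were made as follows: active = fitted AC50 no higher than ten times the top tested dose (cut at about 90 µM in these data); inconclusive = flat curve with 30 to 70% signal loss, or bad fit; inactive = AC50 beyond ten times the top dose.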

In general, AC50 refers to the concentration giving half of the maximal activity seen.

A short description of this assay: AlphaLISA signal interference compounds, dose response, artefact control, biochemical, TruHit kit (AID 1259339). The conditions noted are these: TruHit alphaLISA kit signal interference counterscreen; series mostly up to 80 µM.
Take `c1ccc(-c2nc(-c3ccco3)n3ccccc23)cc1`: the AC50 was 27.2 µM (active).
For `CCCc1oc(C(=O)O)cc1CN`, the AC50 result is “inactive”.
As for `O=C(O)c1ccccc1/C=N/NC(=O)c1cc(-c2ccco2)nc2ccccc12`, the AC50 is 36 µM (active).
With `O=C(COC(=O)c1ccc(S(=O)(=O)NCc2ccco2)cc1)Nc1ccc(Cl)cn1`, the AC50 was > 160 µM (inactive).
On to `Cc1nc(C)c(C(=O)Nc2ncc([N+](=O)[O-])s2)o1`, for which the AC50 was 40.7 µM (active).
With `O=C1C=C(c2ccccc2)Nc2ccccc2N1`, the AC50 entry is “inactive”.
Turning to `C(=C\c1ccco1)/c1nc2ccccc2[nH]1`, the AC50 was 22.5 µM (active).
With `NC(=O)C1(N2CCCCC2)CCN(c2ncc(NC(=O)c3cccc(Cl)c3)cc2C(=O)O)CC1`, the AC50 was > 160 µM (inactive).
With `CCn1ccnc1C1CCN(C(=O)CCn2c(C)nc3ccccc32)CC1`, the AC50 entry was “inactive”.
Turning to `Cc1ccc(C(=O)Nc2ccc(N3CCC(C(N)=O)(N4CCCCC4)CC3)c(C(=O)O)c2)cc1`, the AC50 entry is “inactive”.
For the compound `COc1ccc(-c2ccc(CCC(=O)O)o2)cc1`, the AC50 result was “inactive”.
For the compound `CCc1nccn1CCC(=O)N1C[C@H](CO)C[C@H](CN2CCCC2)C1`, the AC50 entry is “inactive”.
Turning to `C[C@H](CO)N1C[C@H](C)[C@@H](CN(C)CC2CCCCC2)OCCCC[C@H](C)Oc2ccc(NS(=O)(=O)c3ccc(F)cc3)cc2C1=O`, the AC50 entry is “inactive”.
`Nc1ccc(-c2cccc(CN3CCCC3)c2)cc1`: the AC50 entry was “inactive”.
For the compound `Cc1ccc(Nc2nc(C(=O)Nc3ccc(Cl)cc3)nc3ccccc23)cc1`, the AC50 result was “inactive”.
Consider `O=C(Nc1nnc(-c2ccco2)s1)c1ccccc1`, for which the AC50 result is “inactive”.
Regarding `O=C(COC(=O)CCC(=O)c1cccs1)NCc1ccco1`, the AC50 entry is “inactive”.
As to `CC(C(=O)N1CCCC1)N1CCN(c2ccccc2O)CC1` (stereo unspecified), the AC50 entry was “inactive”.
Consider `C=CC(=O)N1CCCC2(CCN(CCN3CCCC3)C2=O)C1` (stereo unspecified), for which the AC50 result was “inactive”.
In the case of `COc1ccc(S(=O)(=O)c2ccccc2)cc1NS(=O)(=O)c1cccc(C(=O)O)c1`, the AC50 result was “inactive”.
As for `COc1ccc2nc(-c3ccco3)c(-c3ccco3)nc2c1`, the AC50 was 35.1 µM (active).
With `COc1ccc(-n2c(C)c3c(OC)cccc(=O)c3c2C)cc1` the figure was 22.1 µM (active); with `COc1ccc(S(=O)(=O)N2CCN(C(=O)c3cc4c(s3)CCC4)CC2)cc1`, > 160 µM (inactive); with `Cc1cncc(-c2ccc(S(N)(=O)=O)cc2F)c1`, “inactive”.
Turning to `NC(=O)C1(N2CCCCC2)CCN(c2ccc(NC(=O)c3ccccc3F)cc2C(=O)O)CC1`, the AC50 result is “inactive”.
In the case of `CC(=O)c1ccc(NC(=O)c2noc3c2CCC3)cc1`, the AC50 entry was “inactive”.
For `O=C1CS/C(=N\N=C\c2ccco2)N1c1ccccc1`, the AC50 was 30.8 µM (active).
With `O=c1/c(=C/c2ccco2)sc2nc3ccccc3n12` the figure was > 160 µM (inactive); with `O=C1CC2(CCN(C(=O)Nc3ccccc3)CC2)CN1Cc1ccc(Cl)cc1`, “inactive”.
Turning to `O=S(=O)(Nc1nccs1)c1ccc(-n2cccc2)cc1`, the AC50 is 18.8 µM (active).
As to `CC1(C)Cc2ccccc2-c2nc(-c3ccccc3)oc(=O)c21`, the AC50 was 33.4 µM (active).
Turning to `CCCN1CCCn2nc(CNC(=O)[C@H]3CC[C@@H](N)C3)cc2C1`, the AC50 entry was “inactive”.
Regarding `CCc1nc(OCc2ccco2)c2sc3nc4c(cc3c2n1)COC(C)(C)C4`, the AC50 entry was “inactive”.
On to `COc1cccc(NC(=O)CN(C)C(=O)c2cc3c(s2)CCC3)c1`, for which the AC50 is 74.6 µM (active).
As for `O=C(COC(=O)c1cc(-c2ccco2)nc2ccccc12)NCc1ccccc1`, the AC50 is 35.1 µM (active).
Then `OCc1ccc(O)c2ncccc12`, with > 160 µM (inactive).
